Screens as filed in PubChem.
Pf Dd2 growth – blocks in vitro growth of P. falciparum Dd2; P. falciparum Dd2 growth, SYBR Green, 72 h; Potency, µM (doses to about 28.9 µM), for the others: at the highest dose activity, negative = inhibition, usual class: inhibitors; 120,000 tested, 4.3% active; AID 1347417; active = well fitted inhibition curve with a large enough effect;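 note: plate controls were DMSO vehicle for no effect and reference drug for full effect; nearly all actives have a fitted effect of over 65% in size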
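Infected erythrocytes (Dd2, 0.3% parasitemia, 2.5% hematocrit final) are added to compound in RPMI-1640/Albumax II medium, grown 72 h at 37C in low oxygen, then lysed with saponin/Triton-X containing SYBR Green and read by fluorescence.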
An asterisk follows results filed as active; i = inactive; [ ] = another dose, or the depositor's remark. Many of the other results were omitted from the sample, so hits are more common in it than they were. Potency is the fitted concentration of half-maximal effect.

SMILES	Pf Dd2 growth
O=C(c1ccc(Cl)cc1)N1CCC2(CC1)OCC(C(=O)N1CCCC1)N2C(=O)c1ccccc1 (configuration not stated)	i
CN(C)Cc1nnc(C2CC(NC(=O)CSCC3CC3)C2)n1C (configuration not stated)	4%
CC(NC(=O)OCc1ccccc1)c1nc2cccnc2n1C1CCCC1 (configuration not stated)	0%
C=CCc1cc(-c2c(-c3ccccc3)ncn2CCOCCO)cc(OC)c1O	6.3µM*
COc1ccc(/C=C/C(=O)Nc2nc3n(n2)C(c2ccc(F)cc2)C=C(c2ccccc2)N3)cc1 (configuration not stated)	8.9µM*
O=C(Cc1cccc(Cl)c1)N1CCC(Oc2ncccc2C(=O)N2CCCCC2)C1 (configuration not stated)	7.9µM*
COC(=O)C1=CN(CC(=O)N(C)c2ccccc2)S(=O)(=O)N=C1C	20%
COc1ccc(-c2ccc3onc(C)c3n2)cc1OC	11%[44.1 µM]
Cn1cc(C(O)c2nc(Nc3ccc(OC(F)(F)F)cc3)n[nH]2)cn1 (configuration not stated)	-4%[44.1 µM]
COc1ccc(C(=O)N[C@@H]2CN(C3CCOCC3)C[C@H]2CN(C)C)c(C)c1	-3%
COc1ccc2[nH]c3c(c2c1)CCNC31CCN(C(=O)Cc2cccc(F)c2)CC1	7.1µM*
Cc1cccc(-c2noc([C@@H]3Cc4nc[nH]c4CN3C(=O)CC(C)(C)CC(=O)O)n2)c1	i
CN1CC2(CCN(Cc3ccccc3)CC2)CC1C(=O)N1CCOCC1 (configuration not stated)	-30%
CC(C)c1ccc(CC(=O)N2CCCc3ncc(C(=O)Nc4ccc5[nH]ccc5c4)cc32)cc1	-12%
CC(C)NC(=O)C[C@@H]1C[C@H]2O[C@H](CNC(=O)Nc3ccc(F)cc3)[C@@H](O)[C@H]2O1	6%[44.1 µM]
CCn1ncc(N2CCC(NC(=O)c3ccc(C)c(C)c3)CC2)cc1=O	-10%
CCCc1cc(=O)oc2c3c(ccc12)OCN(Cc1ccc(OC)cc1)C3	10µM*
O=C(C1CCCC1)N1CCC(N2C(=O)C(OCC3CC3)C23CCCCC3)CC1 (configuration not stated)	i
Cc1ccc(C2C=C(c3ccccc3)Nc3nc(NS(=O)(=O)c4ccccc4)nn32)cc1 (configuration not stated)	0%
Cc1ccc(NC(=O)CSc2nc3n[nH]c(C)c3c(=N)n2-c2ccccc2C)cc1C	8.9µM*
O=C(Nc1onc2c1CCCC2)c1ccccc1	-6%
COc1cc2c(c(OC)c1OC)C(c1cc3c(cc1Cl)OCO3)CC(=O)N2 (configuration not stated)	-25%
O=C(CCc1ccccc1)N(Cc1cccnc1)c1nc2c(F)cc(F)cc2s1	10µM*
Cc1noc(C)c1-c1cc2c(cc(C)n2C)c(-c2ccccc2)n1	i
COc1ccc(NC(=O)c2cnn(-c3ccc(F)cc3F)c2C2CCN(C(=O)OC(C)(C)C)CC2)cc1Cl	7.9µM*
SMILES	Pf Dd2 growth
COCc1ncc(C)n1C1CCN(C(=O)C2CCC2)CC1	-4%
COc1ccc([C@@H](NC(=O)c2ccc3nnnn3c2)C2CC(O)C2)cn1 (some centres not stated)	-7%
COCCc1nncn1C1CCN(C(=O)c2cc(C)ccc2C)CC1	i
O=C1NCC2(CCN(C(=O)c3cn(CCC4CCCCN4)nn3)CC2)O1 (configuration not stated)	-11%
O=C(N[C@@H]1CCN(C(=O)CCc2ccccc2F)C[C@H]1O)c1ccccn1	-2%
CCCC(=O)NCCc1nc2ccccc2n1Cc1c(F)cccc1Cl	-21%
CNC(=O)[C@@H]1CN(C(=O)c2ccc(Br)cc2F)C[C@H]1CO	12%
CS(=O)(=O)NC1CCN(c2nc(-c3cccnc3)nc3c2CNC3)CC1	4%
CCc1ccc2nc(N3CCC(C(=O)O)CC3)sc2c1	21%
CC(C)c1ccc(NC(=O)CSC2=Nc3ccccc3C3=NC(CC(=O)NCc4cccs4)C(=O)N23)cc1 (configuration not stated)	12%
OCc1cc(CC2(NCc3cc4ccccc4o3)COC2)no1	13%[44.1 µM]
COCCN1C(=O)CCc2cc(NC(=O)Cc3ccc(OC)cc3Cl)ccc21	-16%
O=C(c1ccc(-n2ccnc2)cc1)N1CCN(c2cccc(Cl)c2)C(=O)C1	2%
COc1ccc2nc(C[C@@H]3C[C@@H](C(C)C)[C@H](CNC(=O)NC4CCCCC4)C=C3C)[nH]c2c1	i
Cc1ccc(-c2noc([C@@H]3CCCN3C(=O)Cc3ccccc3)n2)cc1	i
COc1ccc(C(=O)N2CC(c3nnc(C(C)C)o3)C3(CCOCC3)C2)cc1OC (configuration not stated)	8%
CC1CCc2c(cc(-c3ccccc3)n2-c2ccc(C(=O)NC(C)C)cc2)C1 (configuration not stated)	i
CC(=O)N[C@@H]1C=C[C@@H](c2c(C)nn(-c3ccc(C)c(Cl)c3)c2C)C1	i
CN1CCN(C(=O)c2ccc3c(c2)N(Cc2cccc(Cl)c2)C(=O)c2ccccc2S3(=O)=O)CC1	i
Cc1nc(N2CCC(NC(=O)c3cccs3)CC2)cc(C(F)(F)F)n1	5µM*
COCC(=O)N1C[C@@H]2C[C@H]1C(=O)N(Cc1ccc(OC(F)(F)F)cc1)c1ccccc1O2	i
CCN(CC)C(=O)[C@@H](C)C1CC[C@@]2(C)Cc3sc(Nc4c(Cl)cccc4Cl)nc3[C@@H](C)[C@@H]2[C@H]1O (some centres not stated)	13µM*
NC(=O)c1cnc2n1CCN(C(=O)c1cccc(Oc3ncccn3)c1)C2	-17%
Cc1[nH]c2ccccc2c1SCCNC(=O)c1ccccc1F	-8%
CCOc1cc2c(cc1OCC)C(CC(=O)OC)N(C(=O)Nc1cc(C)cc(C)c1)CC2 (configuration not stated)	20%
SMILES	Pf Dd2 growth
O=C(Cc1ccsc1)NC1CCCN(c2cc(-c3ccccc3)[nH]n2)C1 (configuration not stated)	-5%
CN(Cc1cccc(F)c1)Cc1ccccc1C(F)(F)F	1%[44.1 µM]
COc1cc(=O)n2c(c1C(=O)Nc1cccc(C)c1C)CCCC2	27%
Cc1cccc(-n2ncc(C(=O)NCc3ccccn3)c2C2CCN(C(=O)OC(C)(C)C)CC2)c1	10µM*
Cc1ccc(C)c(N2CCN(C(=O)C3CCN(S(=O)(=O)c4ccc5[nH]c(=O)oc5c4)CC3)CC2)c1	5.6µM*
CCOc1ccccc1N1CC(c2nc3ccccc3n2CCCCOc2cc(C)ccc2C)CC1=O (configuration not stated)	-12%
CCN(CC)c1ccc(C(=O)Nc2ccc3nc(N(CC)CC)cc(C)c3c2)cc1	-18%
O=C(NCc1nnc2ccc(-c3ccc(Cl)cc3)nn12)c1ccco1	i
O=C(C1CCC(CNS(=O)(=O)c2ccc(Br)s2)CC1)N1CCN(c2ccccc2)CC1 (configuration not stated)	-6%
Cc1cccc(CC(=O)N2CCC(c3nn(C)c4c3COCC4)CC2)c1	i[5.79 µM]
COc1ccc(C(=O)N2CCCN(S(=O)(=O)c3ccccc3)CCC(=O)NCC2)cc1	i
O=C(c1cccc(Cl)c1)N1CCC(c2nn(-c3ccc(Cl)cc3)c(=O)[nH]2)CC1	i
O=C(c1cc(F)ccc1F)N1CCC2(CC1)NC(=O)N(Cc1ccccc1)C2=O	31%
Cc1cc(Cn2cc3c4c(cccc42)[C@H](CC(C)C)N[C@H](C(=O)NCCN(C)C)C3)no1	7.9µM*
CC(C)(C)OC(=O)N1CCC(c2c(C(=O)NC3CCN(Cc4ccccc4)CC3)cnn2-c2ccc(F)cc2F)CC1	11µM*
CCN1CCC(N2CCC3(CC2)CN(c2ccncn2)CC3CO)CC1 (configuration not stated)	11%
CC(C)c1ccc(C2c3c(-c4ccccc4O)n[nH]c3C(=O)N2Cc2ccncc2)cc1 (configuration not stated)	13µM*
Cc1ccc(-n2ncc(C(=O)N3CCCCC3)c2C2CCN(C(=O)OC(C)(C)C)CC2)cc1C	-5%
CCOc1ccc(Br)cc1S(=O)(=O)Nc1cccc(-c2ccc(OC)nn2)c1	5%
COc1ccc(CCNC(=O)CN2C(=O)NC(c3ccc(Cl)cc3)C3=C2COC3=O)cc1OC (configuration not stated)	i
c1ccc2c(N3CCN(Cc4cc5n(n4)CCNC5)CC3)nsc2c1	-8%
